# PubChem BioAssay AID1347416 (National Center for Advancing Translational Sciences (NCATS), 2020)
# Several values for one entry are separate records, joined by “and”; a condition that tells them apart may be missing. Equal values may be shown once. Hit rate of the full screen: of about 4,100 compounds, about 1,600 (39%) were called active. Another 25% or so got no clear call; they are omitted. Calls follow the shape of the dose curve; as a rule, active = well fitted inhibition curve with a large enough effect; inconclusive = small, poorly fitted or top-dose-only effect; inactive = no such curve, though single readings can be large or run the other way. This is one part of the list.
# Assay: qHTS Validation assay for Inhibitors of Plasmodium falciparum Dd2 growth in vitro; also: nearly all actives have a fitted effect of over 70% in size
# Details: P. falciparum Dd2 in RBCs, SYBR Green growth, 72 h; series mostly up to 28.7 µM
# Excerpt: Malaria, a parasitic disease spread to humans through the bite of a Plasmodium infected Anopheles mosquito, continues to be a global health burden affecting millions of people, with an estimated 228 million cases and 405,000 deaths in 2018. Concerns about safety and limitations of current antimalarial treatments strongly emphasize the need to develop new therapeutic options. The scarce number of chemotypes and validated drug targets with efficacy against the liver stage, have hindered development of new antimalarials. To address this, a chemoprophylactic drug discovery effort was conducted through a combined phenotypic high-throughput asexual blood stage and liver stage screen, providing a robust foundation to identify liver-stage active lead chemotypes. Compounds were initially screened against Plasmodium falciparum Dd2 strain parasites using a in vitro SYBRGreen-1 based 72 hr proliferation assay to identify novel chemotypes to advance to liver stage assays. NIH/NCATS Early Translation Branch Assay Submitter (PI): Anton Simeonov Ph.D.
# […] Assay Protocol: PROTOCOL TABLE (as described by Inglese et al., 2007) SEQUENCE No. (e.g., 1, 2, 3, etc.); PARAMETER (e.g., Cells, Incubation, Reagent, etc.); VALUE; DESCRIPTION SEQUENCE, Parameter, Description 1; Reagent; 3 uL complete malaria growth medium, 1536 TC treated Black clear bottom plate 2; Controls; 23 nL positive control artesunate (300 nM final) to column 1; Neutral control DMSO to columns 2-4 3; Compound; 23 nL of compounds in dose response concentration (29 uM to 0.5 nM final) 4; Reagent; 5 uL malaria infected red blood cells (2.5% hematocrit final, 0.3% parasitemia 5; Time; 72 hours at 37C (5% O2, 5% CO2, 90% N2; 95% Rh) 6; Reagent; 2 uL lysis buffer/SYBRGreen-1, 25 sec shake immediately following dispense 7; Time; ~16 hours at 37C (5% O2, 5% CO2, 90% N2; 95% Rh) 8; Detector; EnVision (PerkinElmer) bottom read at 485/14nm excitation and 535/25 nm emission NOTES (numbers refer to sequence above): 1; Complete Malaria Growth Media: 1X RPMI-1640 w/L-glutamine, 5.5g/L Albumax II, 367 uM Hypoxanthine, 25 mM HEPES, 0.25% Sodium Bicarbonate, 35 uM Gentamicin sulfate 2; Controls were added using the Kalypsis Pintool (Wako USA) equipped with 1536 pinhead 3; Compounds were added in a 7-point, titration with a high final concentration of 29 uM by Pintool from seven inter-plate titrations of library plates and two DMSO control plates at the beginning and end (see Yasgar et al., 2008). 4; Red blood cells infected with Plasmodium falciparum Dd2 parasites were used. 6; Lysis buffer: 20 mM Tris-HCl, 10 mM EDTA, 0.16% Saponin, 1.6% Triton-X, 10X SYBR Green. REFERENCE: Inglese J, Shamu CE, Guy RK. 2007. Reporting data from high-throughput screening of small-molecule libraries. Nat Chem Biol. doi:10.1038/nchembio0807-438 Yasgar A, Shinn P, Jadhav A, Auld D, Michael S, Zheng W, Austin CP, Inglese J, Simeonov A. 2008. Compound Management for Quantitative High-Throughput Screening. J Lab Autom 13:79-89. doi:10.1016/j.jala.2007.12.004
# Potency is read from the fitted curve at half-maximal effect.
row,Structure (SMILES),Potency
1,COc1cc(C2NCc3ccccc3-n3cccc32)ccc1O (centres undefined),2.66 µM (active)
2,CCC(CC)c1cc([C@H]2CN3CC[C@H]2C[C@@H]3CNC(=O)COc2ccccc2)nc(-c2ccncc2)n1,1.5 µM (active)
3,CCC(CC)c1cc([C@H]2CN3CC[C@H]2C[C@@H]3CNC(=O)c2ccccc2)nc(-c2ccncc2)n1,10.6 µM (active)
4,Oc1c(Br)cc(Br)cc1CN1CCN(Cc2ccccc2)CC1,1.06 µM (active)
5,COc1cc2c(cc1Oc1cccc(N(C)C)c1)NC(=O)C21CCN(c2cnccn2)CC1,1.5 µM (active)
6,CCC(CC)c1cc([C@H]2CN3CC[C@H]2C[C@@H]3CNS(=O)(=O)c2ccccc2C#N)nc(-c2ccncc2)n1,1.5 µM (active)
7,O=C(C[C@@H]1NCCC[C@H]1O)Cn1cnc2cc(Br)c(Cl)cc2c1=O,2.37 µM (active)
8,Cc1ccc(C(=O)N2[C@H]3CC[C@@H]2c2cnc(-c4ccccc4)nc2C3)cn1,inactive
9,CC(C)CCNC(=O)c1cc(C(=O)c2cc(Br)ccc2O)cn(CCC(C)C)c1=O,0.944 µM (active)
10,Oc1ccc(Cl)cc1CN1CCN(Cc2ccccc2)CC1,0.944 µM (active)
11,COc1cc2c(cc1OCc1ccccc1)N(C(=O)c1cc3ccccc3n1C)CC21CCN(C)CC1,2.11 µM (active)
12,CC(C)(C)c1ccc(O)c(CN2CCN(c3ccccc3)CC2)c1,1.5 µM (active)
13,CCOc1c(Cl)cc(CNC(C)C(O)c2ccccc2)cc1OC (centres undefined),6.68 µM (active)
14,CCN1CCN(Cc2cc(Br)cc(Br)c2O)CC1,7.5 µM (active)
15,Cc1nc(-c2ccccc2)cc([C@H]2CN3CC[C@H]2C[C@@H]3CN(Cc2ccco2)Cc2ccco2)n1,2.99 µM (active)
16,Cn1cc(C(=O)N2[C@H]3CC[C@@H]2c2cnc(-c4ccccc4)nc2C3)cn1,inactive
17,C#C[C@H]1CN2CC[C@H]1C[C@@H]2CNCc1cccc(Cl)c1,4.85 µM (active)
18,CCN(CC)C1=NC(=[N+](CC)CC)c2ccccc21,5.31 µM (active)
19,O=C(Nc1ccccc1)OC[C@H]1C[C@@H]2CCN1C[C@@H]2c1cc(C2CCCC2)nc(-c2ccncc2)n1,1.68 µM (active)
20,Cc1c2ccncc2c(C)c2c1[nH]c1ccccc12,3.35 µM (active)
21,CC(C(=O)c1c[nH]c2ccccc12)N1CCN(C(=O)c2ccco2)CC1 (centres undefined),5.96 µM (active)
22,CC(C)CCNC(=O)c1cc(C(=O)c2cc(F)ccc2O)cn(CCC(C)C)c1=O,2.11 µM (active)
23,Cc1ccc(S(=O)(=O)NC[C@H]2C[C@@H]3CCN2C[C@@H]3CN2CCc3ccccc32)cc1,13.7 µM (active)
24,CCOc1ccc(CN(CCc2ccc3c(c2)OCO3)Cc2cc(OC)ccc2O)cc1,0.668 µM (active)
25,CCOc1ccc(CN2C(=O)c3ccccc3Sc3ccc(C(=O)N4CCC5(CC4)OCCO5)cc32)cc1,4.22 µM (active)

row,Structure (SMILES),Potency
1,CCC(CC)c1cc([C@H]2CN3CC[C@H]2C[C@@H]3CNC(=O)Cc2cccs2)nc(-c2ccncc2)n1,2.99 µM (active)
2,CC[C@H]1CN2CC[C@H]1C[C@@H]2CNCc1ccc(SC)cc1,4.33 µM (active)
3,O=C(NC1CN2CCC1CC2)c1ccc(-c2ccc([N+](=O)[O-])cc2)o1 (centres undefined),inactive
4,CCOC(=O)C1(c2ccccc2)CCN(CCC(C#N)(c2ccccc2)c2ccccc2)CC1,5.31 µM (active)
5,CCC(CC)c1cc([C@H]2CN3CC[C@H]2C[C@@H]3CNC(C)=O)nc(-c2ccncc2)n1,15.3 µM (active)
6,C[n+]1c2ccccc2nc2ccc(NCCO)cc21,1.19 µM (active)
7,O=C(NC[C@H]1C[C@@H]2CCN1C[C@@H]2CN1CCC(Cc2ccccc2)CC1)c1ccccc1,7.69 µM (active)
8,CCN1CC=C(c2c[nH]c3ccccc23)CC1,4.22 µM (active)
9,Clc1ccc(C(Cn2ccnc2)OCc2csc3c(Cl)cccc23)c(Cl)c1 (centres undefined),2.37 µM (active)
10,O=C(Nc1ccc2n(c1=O)C[C@H]1C[C@@H]2CN(Cc2ccc(F)cc2)C1)c1cccs1,15.3 µM (active)
11,COc1ccc(CC(=O)N2Cc3ccccc3CC3(CCCN3C)C2)cc1 (centres undefined),9.44 µM (active)
12,CC(C)(C)CN1CCC2(COc3ccncc3S(=O)(=O)N2)C1 (centres undefined),inactive
13,COc1cc2c(cc1OCC1CC1)NC(=O)C21CCN(c2nccs2)CC1,21.7 µM (active)
14,CN(C)CC1CSCCC1(O)c1ccccc1Cl (centres undefined),5.96 µM (active)
15,Oc1c(Cl)cc(Cl)cc1CN1CCN(Cc2ccccc2)CC1,0.668 µM (active)
16,CCC(CC)c1cc([C@H]2CN3CC[C@H]2C[C@@H]3COC(=O)Nc2ccc(C(C)(C)C)cc2)nc(-c2ccncc2)n1,2.11 µM (active)
17,FC(F)(F)CN1C2CCC1CN(c1nnc(Cl)c3ccccc13)C2,2.11 µM (active)
18,Oc1ccc(C2NCc3ccccc3-n3cccc32)cc1Cl (centres undefined),1.19 µM (active) and 1.5 µM (active)
19,CCOc1cccc(CNCCc2c(C)[nH]c3ccc(OC(F)(F)F)cc23)c1O,2.37 µM (active)
20,C[n+]1c(-c2ccccc2)cc(-c2ccc(Cl)cc2)cc1-c1ccccc1,6.68 µM (active)
21,COc1ccc(-c2cc([C@H]3CN4CC[C@H]3C[C@@H]4CNS(=O)(=O)c3ccc(Cl)cc3)n(C)n2)cc1OC,2.99 µM (active)
22,Cc1nc(-c2ccco2)cc([C@H]2CN3CC[C@H]2C[C@@H]3CNCc2ccccc2)n1,4.33 µM (active)
23,CCCCn1c(NS(=O)(=O)c2ccccc2)c(C(=O)OCC)c2nc3ccccc3nc21,10.6 µM (active)
24,COC(=O)C(C)Oc1cc(C)cc2oc(=O)c3c(c12)CCC3 (centres undefined),inactive
